PTHR1 ag = activates the human parathyroid hormone receptor PTHR1. HEK293 GP2 PTHR1 cells, GloSensor cAMP luminescence, 1 h. Potency, µM (titrated, usually from 115 µM), without a hit: at the highest dose activation, usual class: activators. actives 0.075% (n = 410,000). AID 743266; further: potency means the concentration at half of the fitted maximal effect; nearly all actives have a fitted effect of over 55% in size
Target sequence (Q03431 whole entry, looked up): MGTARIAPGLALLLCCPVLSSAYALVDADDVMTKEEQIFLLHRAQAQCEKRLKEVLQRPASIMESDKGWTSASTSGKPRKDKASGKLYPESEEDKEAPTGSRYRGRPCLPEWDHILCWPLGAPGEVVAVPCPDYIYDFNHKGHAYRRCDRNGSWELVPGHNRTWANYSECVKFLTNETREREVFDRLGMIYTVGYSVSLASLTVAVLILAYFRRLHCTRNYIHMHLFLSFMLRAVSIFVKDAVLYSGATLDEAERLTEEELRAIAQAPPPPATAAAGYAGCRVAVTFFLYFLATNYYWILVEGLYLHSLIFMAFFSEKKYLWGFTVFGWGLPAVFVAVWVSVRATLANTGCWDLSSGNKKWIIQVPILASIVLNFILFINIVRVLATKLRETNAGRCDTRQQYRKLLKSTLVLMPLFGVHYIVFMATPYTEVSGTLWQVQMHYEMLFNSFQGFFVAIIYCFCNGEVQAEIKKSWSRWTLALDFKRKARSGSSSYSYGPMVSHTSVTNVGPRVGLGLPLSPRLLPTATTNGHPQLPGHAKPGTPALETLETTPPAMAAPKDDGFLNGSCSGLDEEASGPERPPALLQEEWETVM
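HEK-293-derived GP2 cells expressing PTHR1 and a GloSensor cAMP reporter, 3,000/well, plated overnight, given luciferin plus IBMX (each 0.5 mM as added) for 1 h at 37 °C, then compound for 1 h at 37 °C. Luminescence was read after 15 min at room temperature.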
TSHR antagonist = antagonists of human thyroid stimulating hormone receptor; P16473; TSHR-expressing cells, TSH-stimulated cAMP HTRF, 2 h; active compounds read low; activity change, negative = inhibition, % at 11.5 µM; actives 0.2% (n = 330,000);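 active means activity change below a set negative limit, meaning inhibition stronger than a set level, cut at about -70% in these data; inconclusive means activity change between two set negative limits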; further: on the % scale 0 is the no-effect control and ±100 the full control effect
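Competitive HTRF cAMP read-out (cryptate anti-cAMP antibody, cAMP-d2; 30 min, room temperature) in freshly harvested TSHR cells. Compounds added before TSH at EC80 (4nM final), followed by 2 hours' incubation at 37 deg C.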
GLP-1R agonist = activates the human GLP-1 receptor | P43220 | HEK293 GLP-1R CRE-luciferase, luminescence, 4-6 h; cells express a hypersensitive GLP-1R form | Potency, µM (highest dose often 45.6 µM), for the others: at the highest dose activation, most hits filed as activators | actives 0.007% (n = 380,000); further: potency means the concentration at half of the fitted maximal effect; % of control where 0% means no effect
HEK293 tox = cytotoxicity counter-screen for GLP-1 receptor inverse agonists; actives 0.13% (n = 410,000); HEK293 cAMP-luciferase reporter cells, luminescence, 24 h; Potency, µM (series often up to 38.3 µM), for inactives: at the highest dose activity change, negative = inhibition, actives largely listed as inhibitors;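 further: loss of luciferase light is scored as toxicity; potency means the concentration at half of the fitted maximal effect; on the % scale 0 is the no-effect control and ±100 the full control effect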
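MLSMR compounds, 24 hr on cells at 37 deg C/5% CO2; luminescence after luciferase reagent (12 min RT). Inhibition counted as the undesired cytotoxic outcome.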
GLP1R inv ag = inverse agonists of human GLP-1 receptor; actives 1.6% (n = 410,000); Potency, µM (series often up to 38.3 µM), for inactives: at the highest dose activity change, negative = inhibition, most hits filed as inhibitors; HEK293 GLP-1R CRE-luciferase, luminescence, 24 h; GLP-1R form is constitutively active; further: potency means the concentration at half of the fitted maximal effect; on the % scale 0 is the no-effect control and ±100 the full control effect; nearly all actives have a fitted effect of over 55% in size
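Inverse agonism was detected as reduced cAMP-driven luciferase luminescence after 24 h compound treatment. The cells were HEK293 clones expressing constitutively active human GLP-1R with the reporter. Reporter-only and GPR119 cell lines served as counterscreen controls.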
* marks the source's active call; other numbers are inactive results; i = inactive; ? = inconclusive; / = not tested or not shown; [ ] = remark or other dose. Most compounds without a hit are left out; they make up all but 1.8% or so of the library. Unless noted, the call rests on the fitted dose curve; in most records, active means well fitted curve in the direction sought with a large enough effect; inconclusive means small, poorly fitted or top-dose-only effect, or another doubt; inactive means no such curve, though single readings can be large; an effect the other way counts as inactive or inconclusive.

SMILES	PTHR1 ag	TSHR antagonist	GLP-1R agonist	HEK293 tox	GLP1R inv ag
Cc1ccc(CNC(=O)c2c(Nc3c(C)cccc3C)sc(C(=O)c3ccccc3)c2N)cc1	-22%	/	/	-24%	7.1µM*
CCCCCn1c(=O)[nH]c2cc(C(=O)NCCN3C(C)CCCC3C)ccc2c1=O (centres undefined)	-5%	3	6%	-4%	1.8µM*
CCN(CC)CCNC(=O)c1ccc2c(c1NCCO)C(=O)c1ccccc1C2=O	-27%	-22	-7%	5µM*	?
O=C(C1COc2ccccc2O1)N1CCN(Cc2ccc3c(c2)OCO3)CC1 (centres undefined)	i	5	12%	-2%	?
COc1ccccc1CN(Cc1ccco1)c1cnc(S(C)(=O)=O)nc1C(=O)Nc1ccccc1Cl	-15%	/	/	17%	13%
CC(C)(C)OC(=O)NCCCCCc1nnc(SCc2c(F)cccc2Cl)o1	-1%	-17	14%	-2%	10µM*
CC(C(=O)Nc1cccnc1)c1ccc([N+](=O)[O-])cc1 (centres undefined)	i	-5	9%	6%	17%
O=C(CCSCCc1ccccn1)Nc1ccccc1C(F)(F)F	-9%	/	/	0%	9%
O=C1CN(CC(=O)Nc2cccc(Cl)c2Cl)c2ccccc2N1	i	-5	9%	1%	10µM*
Cc1cccc(N(C)C(=O)CCNS(=O)(=O)c2ccc3c(c2)CCN3C(=O)C2CC2)c1	i	/	8%	2%	5%
CCc1ccccc1-n1c(C)nc2cc(C(=O)NCCc3ccc(Cl)cc3)ccc21	-15%	/	/	?	?
CCCNS(=O)(=O)c1ccc(Oc2ncc(C(F)(F)F)cc2Cl)cc1	-34%	-9	0%	-3%	11µM*
CCOc1ccc(N2C(=O)C(CC(=O)Nc3ccccc3)N(Cc3ccccn3)C2=S)cc1 (centres undefined)	?	-4	-1%	-3%	?
CCc1nc2ccccc2n1CC(=O)N1CCN(S(=O)(=O)c2cccc(C(F)(F)F)c2)CC1	i	1	0%	3%	0%
O=C(CCS(=O)(=O)c1nc(-c2ccc3c(c2)OCO3)cc(C(F)(F)F)n1)Nc1ccc(F)c(Cl)c1	-93%	/	/	?	?
CC(C)C(c1nnnn1Cc1ccccc1)N1CCN(Cc2ccc3c(c2)OCO3)CC1 (centres undefined)	-11%	-1	5%	23%	8.9µM*
COc1ccc(C(c2nnnn2Cc2ccccc2)N2CCN(c3ccccc3)CC2)cc1 (centres undefined)	-18%[57.5 µM]	-11	-4%	-13%	?
Cc1ccc(NC(=O)c2cnn3c(C(F)F)cc(-c4ccccc4)nc23)c(C)c1	-25%	/	1%	0%	12%
COc1cccc(CNC(=O)CCc2c(C)nc3c(c(C)nn3-c3ccc(C)c(C)c3)c2C)c1	-4%	/	10%	-20%	-12%
CCNC(=O)C1Cc2ccccc2CN1S(=O)(=O)c1ccc(F)cc1 (centres undefined)	i	-10	-3%	4%	6%
CC(C)c1ccc(Nc2nc(NCc3ccco3)nc(N3CCOCC3)n2)cc1	i	-10	9%	-9%	2.2µM*
CCc1ccccc1NC(=O)Nc1ccc2c(c1)N(CC)C(=O)c1ccccc1S2	-8%	/	/	-16%	5µM*
CCCCCCCCCCCCN1[C@@H](CC(=O)OC)c2cc(C(F)(F)F)ccc2S1(=O)=O	-21%	/	6%	-31%	8%
CC(NC(=O)c1cc(COc2ccc3ncccc3c2)on1)c1ccc(F)cc1 (centres undefined)	-48%	-27	10%	-7%	1.8µM*
CC(C)N1[N]C(=C2C=c3cc(O)ccc3=N2)c2c(N)ncnc21	/	/	0%	/	/
SMILES	PTHR1 ag	TSHR antagonist	GLP-1R agonist	HEK293 tox	GLP1R inv ag
COc1ccccc1NC(=O)c1c(Nc2ccccc2C)sc(C(=O)Nc2cccc(Cl)c2)c1N	-8%	-5	-19%	?	4.5µM*
Cc1noc(C)c1CCC(=O)NC1CCCN(Cc2ccc(CC(C)C)cc2)C1 (centres undefined)	-31%	-10	-4%	-17%	10µM*
Cc1ccccc1C(=O)OCc1cc(=O)n2nc(-c3cccs3)sc2n1	-62%	/	/	8%	3%
Cc1ccccc1-c1nn2c(=O)cc(CN3CCN(C(=O)/C=C/c4ccccc4)CC3)nc2s1	i	/	/	-3%	-6%
Cc1cc(C(c2ccc(C)o2)c2ccc(C)o2)c(O)c([N+](=O)[O-])c1	-29%	-8	-6%	-5%	10µM*
CC1CCCN(S(=O)(=O)c2ccc(NC(=O)CN3CCCCC3)cc2)C1 (centres undefined)	17%	-2	18%	1%	22µM*
CN1CCOc2ccc(S(=O)(=O)N3CCN(S(=O)(=O)c4c(F)cccc4F)CC3)cc21	/	-4	/	/	/
Cc1ccc(NC(=O)NCCN2CCN(c3ccccc3)CC2)cc1Cl	i	13	13%	-23%	?
Cc1cc2cc(CCNC(=O)C(=O)c3c[nH]c4ccccc34)c(=O)[nH]c2cc1C	-13%	-13	14%	-25%	10µM*
COCCCNC(=S)N/N=C/c1cccc(OC)c1O	-18%	4	9%	?	1.1µM*
O=C(Nc1ccccc1)/C(=C/c1cccc(Br)c1)NC(=O)c1ccco1	-5%	29	6%	9%	2%
CCOc1ccccc1NC(=O)Cn1cc(C(=O)c2cccc(OC)c2)c(=O)c2ccc(C)nc21	i	/	/	23%	5%
CCc1c(CN2CCN(c3cccc(C)c3C)CC2)csc1C	i	/	/	-16%	-15%
Cc1ccc(C(=O)CC2(O)C(=O)N(Cc3ccccc3)c3ccc(Br)cc32)cc1 (centres undefined)	-21%	/	/	-7%	-4%
COc1cc(OC)cc(C(=O)Oc2c(CN3CCOCC3)cc(Cl)c3cccnc23)c1	i	-10	0%	?	10µM*
Cn1nc(C(C)(C)C)cc1NC(=O)C1(C)CCN1C(=O)c1ccccc1CCc1ccccc1 (centres undefined)	i	/	11%	-15%	?
COc1ccc(N2CCN(C(=O)c3cc(-c4ccc(F)cc4)[nH]c3C)CC2)cc1	-30%	-2	7%	-8%	10µM*
O=[N+]([O-])c1cc(-c2nc(-c3ccncc3)no2)ccc1NCc1ccccc1	-39%	/	/	1%	16%
Cc1ccc(OCc2nnc(SCC(=O)c3cccs3)n2-c2ccccc2)cc1C	-1%[57.5 µM]	-14	15%	-5%	10µM*
COc1ccccc1N(Cc1ccccc1)S(=O)(=O)c1cccc(C(=O)NC2CC(C)(C)NC(C)(C)C2)c1	-19%	9	-30%	?	5µM*
Cc1ccsc1C(=O)C1CCCN(Cc2cccn2-c2ccc(Cl)cn2)C1 (centres undefined)	-35%	14	-6%	?	?

From PubChem BioAssay
